# An excerpt weighted towards active compounds, which were near 2.4% of everything screened.
# D2 ag-1 = agonists of human D2 dopamine receptor (beta-arrestin); DiscoveRx PathHunter D2 beta-arrestin, luminescence, 90 min; 100% = 57 uM dopamine signal; activation, % (no concentration beside the values); 0.084% of 360,000 active; in the data active = activation above about 40%; inconclusive = between about 15% and that limit
# Target sequence (P14416 whole entry, looked up): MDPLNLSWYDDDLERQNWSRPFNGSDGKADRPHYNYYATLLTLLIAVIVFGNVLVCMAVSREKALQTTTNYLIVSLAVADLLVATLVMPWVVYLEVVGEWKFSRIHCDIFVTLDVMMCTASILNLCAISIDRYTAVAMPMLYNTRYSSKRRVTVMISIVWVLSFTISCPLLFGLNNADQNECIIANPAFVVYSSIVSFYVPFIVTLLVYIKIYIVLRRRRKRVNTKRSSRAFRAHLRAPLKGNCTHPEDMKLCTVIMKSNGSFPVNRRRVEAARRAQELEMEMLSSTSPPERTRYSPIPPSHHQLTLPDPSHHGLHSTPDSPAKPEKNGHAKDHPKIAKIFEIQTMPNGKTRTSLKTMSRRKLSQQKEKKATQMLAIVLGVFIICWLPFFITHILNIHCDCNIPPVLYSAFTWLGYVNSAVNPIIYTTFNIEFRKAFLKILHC
#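 Agonist mode: compounds alone added to overnight-plated D2 PathHunter cells for 90 min at 37 C, with 57 uM final dopamine (EC100) defining full response. Beta-arrestin recruitment detected by chemiluminescent reagent, read after 1 h at ambient temperature.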
# D2 PAM-1 = potentiates the human D2 dopamine receptor allosterically; P14416; DiscoveRx D2 beta-arrestin cells, luminescence, 90 min; 100% = 57 uM dopamine signal; potentiation, % (concentration not given with the values); 0.23% of 360,000 active; AID 624464; in the data active = potentiation above about 50%; inconclusive = mostly about 30% to 49%
#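 PathHunter beta-arrestin assay in DiscoveRx D2 cells. Compounds were added with an EC20 of dopamine (50 nM final) for 90 min at 37 deg C. Luminescence was read 1 h after detection reagent, with 57 uM dopamine as the EC100 control.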
# D2 antagonist = antagonists of human D2 dopamine receptor; P14416; HEK293 TREx D2 cells, calcium flux, dopamine EC80; inhibition, % at 10 µM; 2% of 340,000 active; in the data active = inhibition above about 30%; inactive = below that, where a call was filed; note: 0% is about no effect
#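 Compounds are added to dye-loaded, induced HEK293 T-REx cells coupled to calcium release via D2; after a 3 min kinetic read an EC80 dopamine stimulus is given and fluorescence is recorded for 3 more min.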
# D2 PAM-2 = positive allosteric modulators of human D2 dopamine receptor; 0.34% of 340,000 active; potentiation, % at 10 µM; P14416; AID 485347; HEK293 T-REx D2, calcium flux, EC20 dopamine potentiation;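 active = potentiation over 3 SD above the plate norm, cut at about 30% in these data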; note: 0% is about no effect
#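 Using a no-wash calcium dye in inducible, force-coupled HEK293 Trex cells expressing D2, we tracked fluorescence each second for 180 s after compound, then for 180 s after EC20 dopamine to detect augmented signalling.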
# D2 ag-2 = activates the human D2 dopamine receptor; AID 485358; HEK293 T-REx D2 cells, calcium flux agonist mode; 0.53% of 340,000 active; activation, % at 2 µM; P14416;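 active = activation over 3 SD above normal in the single-dose calcium agonist read, cut at about 30% in these data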; note: 0% is about no effect
#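 Tetracycline-induced HEK293 Trex cells with D2 receptor force-coupled to calcium signaling, plated overnight at 30 C and loaded with no-wash calcium dye. Calcium flux read kinetically for 180 s after compound addition; responses flag agonists.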
# Active calls of the source: *; ? = inconclusive; / = not tested or not shown.
SMILES,D2 ag-1,D2 PAM-1,D2 antagonist,D2 PAM-2,D2 ag-2
Cc1cc2cc(CNC(=O)c3ccc(Br)o3)ccc2[nH]1,-2.0,-6.0,-13.4,-6.4,0.4
CCOc1cc2[nH]c(=O)n(CCCCC(=O)N3CCN(c4cccc(Cl)c4)CC3)c(=O)c2cc1OCC,/,/,/,-10.0,/
C=CCN(c1ccccc1)S(=O)(=O)c1cccc(C(=O)NC2CCN(Cc3ccccc3)CC2)c1,-3.6,-31.9,66.4*,-10.2,-0.4
COc1ccc(CCNC(=O)c2cccc(S(=O)(=O)N3CCCC3)c2)cc1OC,-6.5,-11.6,5.0,5.1,-0.1
O=C(CCNS(=O)(=O)c1cccc2nonc12)N1CCN(c2cccc(Cl)c2)CC1,2.1,-17.2,-6.2,1.3,0.7
CC(=O)Nc1ccc(CN2CCN(c3cccc(C(F)(F)F)c3)CC2)cc1,-3.7,-10.4,42.7*,-19.0,1.6
O=C1CCN2C=Nc3cccc4ccc1c2c34,7.2,20.6,10.8,-6.3,47.4*
Cc1ccc(C)c(NC(=S)N2CCN(S(=O)(=O)c3ccccc3)CC2)c1,-7.0,-5.0,-12.2,10.5,-0.1
O=C(c1ccc2nc(N3CCCCC3)sc2c1)N1CCN(Cc2ccc3c(c2)OCO3)CC1,-4.6,-0.8,7.6,-7.8,49.0*
Cc1cc(=O)oc2c3c(cc(OCC(=O)NCC(=O)N[C@H](C(=O)O)C(C)C)c12)OC(C)(C)CC3,1.2,2.5,30.1*,13.8,-0.2
COc1ccc(-c2noc(CCC(=O)NCCCN3CCN(c4ccccc4F)CC3)n2)cc1,-0.7,-4.7,84.0*,-15.1,4.7
O=C(NNC(=O)c1ccccc1Cl)c1cccs1,-2.9,-20.8,-6.1,32.4*,/
C=C1CCN([C@@H](C)C(=O)OCc2cccc(C)c2)S(=O)(=O)c2ccccc21,3.7,0.5,31.0*,12.2,0.5
CCc1nnc(NC(=O)CCC(=O)Nc2ccc(C)cc2)s1,-8.9,-10.9,43.2*,-8.6,1.0
CCOc1ccc(/C=C2/C(=O)N(c3ccc(OC)cc3)C(=S)N2CC(=O)OC)cc1OCC,-4.1,10.2,17.5,-2.1,0.8
COC(=O)c1cc2cc(NS(=O)(=O)c3ccc(C)cc3)ccc2s1,-1.7,-9.5,-8.7,42.5*,-2.0
CCCCNC(=O)c1cc2c(C)cc(C)cc2[nH]1,-2.5,-23.1,34.1*,-24.2,-2.0
CC(C)N(C(=O)COC(=O)[C@@H]1CC(O)CN1S(=O)(=O)c1ccc(C(C)(C)C)cc1)C(C)C (some centres undefined),-2.4,-6.4,37.8*,-6.7,1.8
O=C(c1ccc2noc(-c3ccccc3)c2c1)N1CCN(c2ccccc2)CC1,?,71.9*,-3.2,-3.9,0.4
O=S(=O)(c1ccccc1)N1CCC(N2CCN(c3ccccc3)CC2)CC1,/,/,70.7*,-24.5,74.0*
FC(F)(F)c1cccc(OCCN2CCN(Cc3ccccc3)CC2)c1,-1.7,-44.5,82.0*,-20.4,0.5
COc1cc(Cl)c(CC(=O)c2c[nH]c3ccccc23)cc1OC,4.1,-4.5,32.5*,-3.2,0.8
Cc1c(C)c2c(OCC(=O)NCc3ccco3)cc3c(c2oc1=O)CCC(C)(C)O3,-2.7,-20.5,30.0*,2.6,0.6
Cc1ccc(C(=O)NCCc2csc(C)n2)cc1,-7.1,-1.8,42.7*,1.7,0.1
COc1ccc(C(=O)NC2=NCCS2)cc1,-3.4,-5.3,3.9,-1.8,1.4
SMILES,D2 ag-1,D2 PAM-1,D2 antagonist,D2 PAM-2,D2 ag-2
O=C(COc1ccc(S(=O)(=O)N2CCOCC2)cc1)N1CCCCCC1,-2.4,-1.0,-10.9,8.1,4.5
O=c1c2ccccc2nc(-c2ccco2)n1Cc1ccccc1,-2.7,-8.7,24.1,22.0,-0.6
O=C(COC(=O)CC1CCCC1)Nc1cccc(F)c1,-4.3,-4.0,21.1,7.7,-0.1
C(#CC1CCCCC1)c1ccc2c(c1)COc1c3ccccc3nn1-2,0.6,4.9,2.4,33.9*,0.3
CCC(=O)Nc1ccc(Cl)c(NC(=S)NC(=O)c2ccco2)c1,-6.3,-4.2,-6.5,-0.7,-0.1
O=C(CN1C(=O)S/C(=C\c2cccs2)C1=O)Nc1ccc(C(=O)O)c(O)c1,-1.5,-6.2,39.8*,8.0,-1.1
COc1ccccc1NC(=O)c1cc(=O)c2ccc(C)c(C)c2o1,/,/,/,7.8,1.1
COc1ccc(-n2nc(C(=O)N(C)C)nc2-c2ccccc2)cc1,9.0,0.3,31.2*,9.3,0.0
OC1(c2cccs2)CN(c2ccc(Br)cc2)C2=[N+]1CCCS2 (centres undefined),-3.6,-17.3,2.3,-19.1,6.0
CCN(CC)C(=O)COc1ccc2oc(C)c(C(=O)OC(C)C)c2c1,-4.4,-4.7,30.8*,-6.4,-0.2
Cc1ccc(/C=N\NC(=O)CCc2n[nH]c(=O)[nH]c2=O)o1,8.4,-5.2,8.7,50.4*,0.0
Cc1ccc(S(=O)(=O)NNC(=O)C2CC=CCC2C(=O)O)cc1 (centres undefined),-1.4,-6.7,-0.9,12.8,0.0
Cc1ccc(C(=O)NCCc2nnc3ccc(SCC(=O)Nc4ccccc4C)nn23)cc1,0.4,-6.0,41.2*,3.3,0.3
Cc1ccccc1-n1c(C)nnc1SCc1cc(=O)oc2ccc3ccccc3c12,-0.4,-1.5,2.1,-0.4,-0.7
CCC(=O)Nc1nc(-c2ccc3c(c2)OCCO3)cs1,1.9,-0.9,31.8*,-2.6,0.4
CCCCNC(=O)[C@@](CC)(ONc1ccccc1C(F)(F)F)c1cccc2ccccc12,-4.9,-13.6,6.2,-1.5,0.4
O=C(NCc1ccc2c(c1)OCO2)C1CCC(CNS(=O)(=O)c2cccc3nsnc23)CC1 (centres undefined),-5.5,0.6,35.0*,-1.0,-0.8
Cc1onc(-c2ccc(Cl)cc2Cl)c1C(=O)/C=C/N(C)C,-3.7,-12.5,16.2,-1.3,-0.1
Cn1c(=O)oc2cc(S(=O)(=O)N3CCOCC3)ccc21,-0.1,20.5,45.9*,-13.0,-0.5
Cc1nc2ccccc2n1S(=O)(=O)N(C)C,-1.9,-2.2,7.0,-3.2,0.7
Nc1nonc1OCCOCCOCCOc1nonc1N,-3.4,-0.7,-16.9,11.4,-0.4
Cc1ccc(OCc2nnc(SCC(=O)N3c4ccccc4Sc4ccc(Cl)cc43)o2)cc1,14.8,50.4*,-6.8,-6.6,1.7
FC(F)(F)c1ccccc1/C=N/N1CCN(Cc2ccccc2)CC1,-0.1,-21.2,30.1*,-21.3,-0.5
N#Cc1sc2nc(-c3ccccc3)cc(-c3ccco3)c2c1N,-2.3,-6.3,62.3*,0.2,0.5
Fc1ccc(C2=NN(c3ccccc3)C(c3ccco3)C2)cc1 (centres undefined),-9.0,-4.1,-34.8,18.3,-0.7
Cc1c(Cl)ccc(S(=O)(=O)Nc2cccnc2)c1Cl,2.4,-5.2,-11.1,7.4,1.2
CSCC(C)N1CCC(CCC(=O)NC2CC2)CC1 (centres undefined),-4.1,-4.1,-22.7,101.2*,0.1
Cc1nnc(SCc2cnc(-c3ccc(C(C)C)cc3)s2)n1C,-3.2,2.5,66.5*,1.4,-1.9
